Source: PubChem BioAssay AID1626 (SRMLSC, 2009)
About 2,000 (0.91%) of roughly 220,000 compounds were called active. Inconclusive results (about 2%) are left out. No stated cut-off is given here; in the data, inconclusive means inhibition above about 80% without an active follow-up result; inactive means below that; test concentration not stated here. Only a sample is shown. Results with a measured potency or affinity are listed apart.

test: M. tuberculosis H37Rv growth inhibitors, H37Rv strain (AID 1626); conditions: stronger effect = higher value, concentration not given here;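 further: bacteria incubated seven days before Alamar blue readout; 0% = bacteria only wells and 100% = bacteria with antibiotic wells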

SMILES | inhibition
O=c1cn[nH]c2ccccc12 | -1.28% (inactive)
CCOc1cc(/C=N\NC(=O)C2C(=O)NCC2c2ccccc2)ccc1OC (configuration not stated) | -8.61% (inactive)
Cc1c(Br)ccc(NC(=O)CCN2C(=O)C3C4CCC(C4)C3C2=O)c1C (configuration not stated) | -22.5% (inactive)
CCOC(=O)c1c(N2C(=O)C3CC(C)=C(C)CC3C2=O)sc(C)c1C (configuration not stated) | -1.38% (inactive)
COc1ccc(NC(=O)CNc2cccc(C#N)c2)cc1Cl | -9.7% (inactive)
COc1ccc(NC(=O)CNc2ccc(C#N)cc2)cc1 | -4.76% (inactive)
COc1ccccc1NC(=O)CNc1ccc(F)c(Cl)c1 | -4.82% (inactive)
N#Cc1ccccc1NC(=O)CNc1ccc(Cl)c(C(F)(F)F)c1 | 1.74% (inactive)
Cc1noc(C)c1/C=N/Nc1ccccn1 | -11.2% (inactive)
COC(=O)c1ccccc1NC(=O)c1sc(N)nc1C | -3.82% (inactive)
CCC/C=C1/CCCOC(C(=O)NCc2ccccc2)(C(F)(F)F)C1 (configuration not stated) | -24.5% (inactive)
O=C(Nc1cccc(-c2csc(Nc3cccc(C(F)(F)F)c3)n2)c1)c1cc([N+](=O)[O-])cc(C(F)(F)F)c1 | -8.7% (inactive)
O=C(Nc1ccc(-c2csc(Nc3ccccc3)n2)cc1)c1cccc(C(F)(F)F)c1 | 14.9% (inactive)
O=C(Nc1ccc(-c2csc(Nc3cccc(C(F)(F)F)c3)n2)cc1)c1ccccc1 | 0.91% (inactive)
O=C(Nc1ccc(-c2csc(Nc3ccccc3)n2)cc1)c1cc([N+](=O)[O-])cc(C(F)(F)F)c1 | 50.3% (inactive)
CCOc1ccccc1N(CC(=O)NCc1ccccc1)C(=O)CCC(=O)Nc1cc(C)ccn1 | -1.77% (inactive)
Cc1cc(NCCCN2CCOCC2)n2c(nc3ccccc32)c1C#N | -4.69% (inactive)
CC1=C(C(=O)OC(C)C)C(c2cccs2)n2ncnc2N1 (configuration not stated) | 7.3% (inactive)
O=C(/C=C\c1ccco1)c1ccc(NC(=O)c2ccco2)cc1 | -2.87% (inactive)
CC(=O)Nc1ccc(C(=O)/C=C/c2ccco2)cc1 | -0.44% (inactive)
COCCCNC(=S)N(Cc1ccccc1)Cc1nc2ccccc2c(=O)[nH]1 | -7.77% (inactive)
NC(=O)C(=CNc1nc(-c2ccc(Cl)c(Cl)c2)cs1)C(N)=O | -3.81% (inactive)
OC1=C(O)c2nc3cc(C(F)(F)F)ccc3nc21 | -3.35% (inactive)
COc1ccc(NCc2ccc([N+](=O)[O-])s2)c(OC)c1 | 79.8% (inactive)
COc1cccc(NCc2ccc([N+](=O)[O-])s2)c1 | 15.2% (inactive)

SMILES | inhibition
NC(=O)c1ccc(NC(=O)C2CCCO2)cc1 (configuration not stated) | -8.76% (inactive)
COC(=O)c1ccc(NC(=O)c2ccc(NC(=O)C3CCCO3)cc2)cc1 (configuration not stated) | 10.1% (inactive)
CCCCNC(=O)c1ccc(NC(=O)C2CCCO2)cc1 (configuration not stated) | 0.89% (inactive)
CC(C)COC(=O)c1ccc(NC(=O)C2C3C=CC(C3)C2C(=O)O)cc1 (configuration not stated) | 58.1% (inactive)
CCCCNS(=O)(=O)c1ccc(NC(=O)C2CCCO2)cc1 (configuration not stated) | 6.1% (inactive)
COC(=O)c1ccc(NC(=O)C2C3C=CC(O3)C2C(=O)O)cc1 (configuration not stated) | -12.1% (inactive)
CCOC(=O)c1cc(NC(=O)C2CCCO2)cc(C(=O)OCC)c1 (configuration not stated) | 3.41% (inactive)
COC(=O)c1ccc(NC(=O)C2CCCO2)cc1 (configuration not stated) | -10.3% (inactive)
Cn1ncc(C#N)c1NC(=O)C1CC(c2ccc(Cl)c(Cl)c2)=NO1 (configuration not stated) | -5.17% (inactive)
COC(=O)c1[nH]c2ccccc2c1NC(=O)CN1CC(C)OC(C)C1 (configuration not stated) | -0.75% (inactive)
CCOC(=O)N1CCN(C(=O)Cc2ccc(C)cc2)CC1 | -3.57% (inactive)
CN(C)C(CNC(=S)Nc1ccccc1Cl)c1cccnc1 (configuration not stated) | 7.94% (inactive)
CCOC(=O)c1ccc(NC(=O)C(=O)NCC2CCCO2)cc1 (configuration not stated) | 65.4% (inactive)
CCCCOC(=O)c1ccc(NC(=O)C(=O)NCC2CCCO2)cc1 (configuration not stated) | 34.8% (inactive)
COc1ccc(Br)c2oc(S)cc(=O)c12 | -4.76% (inactive)
CCN(CC)C(=O)C1CCCN(Cc2ccc(F)c(F)c2)C1 (configuration not stated) | -6.74% (inactive)
CCC(CC)C(=O)Nc1ccc([N+](=O)[O-])cn1 | 1.14% (inactive)
CCCc1nc(SCC(=O)Nc2cc(C)on2)c2c(=O)n(C)c(=O)n(C)c2n1 | 5.55% (inactive)
Cn1c(Cl)nc2ccccc21 | -1.9% (inactive)
Cn1c(CNc2ccccc2)nc2ccccc21 | 5.08% (inactive)
CCCCn1c(/N=C/c2ccc(N(C)C)cc2)nc2ccccc21 | -13.8% (inactive)
CN(C)c1ccc(-c2nc3ccccc3n2C)cc1 | -2.73% (inactive)
Cc1cccc(NCc2nc3ccccc3n2C)c1 | -0.92% (inactive)
Cc1ccc(NCc2nc3ccccc3n2C)cc1 | 6.89% (inactive)
CC(=O)Nc1nc(=S)n(-c2ccccc2)[nH]1 | -1.91% (inactive)

SMILES | inhibition
COC(=O)C1CCN(C(=O)COC(=O)CC(NC(C)=O)c2ccccc2)CC1 (configuration not stated) | -3.65% (inactive)
Fc1cccc2sc(N3CCCCC3)nc12 | -9.23% (inactive)
COc1ccccc1NC(=O)CCc1nc(-c2ccccc2F)no1 | 2% (inactive)
O=C(NC1=NC2CCCCC2N1)c1ccccc1 (configuration not stated) | 1.79% (inactive)
Cc1ccc(C2=Nc3ccccc3N=C(c3ccc([N+](=O)[O-])cc3)C2)c(O)c1 | 0.53% (inactive)
Cc1ccc(O)c(C2=Nc3ccccc3N=C(c3cccc([N+](=O)[O-])c3)C2)c1 | 3.86% (inactive)
CCc1cccc(CC)c1NC(=S)Nc1cccc(Cl)c1Cl | 2.37% (inactive)
CCCCCn1c(=O)c(-c2nc3ccccc3[nH]2)c(O)c2ccccc21 | 52.9% (inactive)
CCn1c(=O)c(C(=O)Nc2ccccn2)c(O)c2ccccc21 | -3.43% (inactive)
CCCn1nc(C(=O)Nc2nc3ccccc3[nH]2)c2ccccc2c1=O | 59.6% (inactive)
CCn1c(=O)c(-c2nc3ccccc3[nH]2)c(O)c2ccccc21 | 43.3% (inactive)
CC1Cc2ccccc2N1C(=O)c1ccc(N2CCCC2)c([N+](=O)[O-])c1 (configuration not stated) | 4.46% (inactive)
CCN(C(=O)CSc1nc(-c2ccccc2)c(-c2ccccc2)[nH]1)C1CCS(=O)(=O)C1 (configuration not stated) | 0.12% (inactive)
CSc1ncccc1C(=O)OCC(=O)N(CC(C)C)C1CCS(=O)(=O)C1 (configuration not stated) | -5.78% (inactive)
CCCn1c(SCC(=O)Nc2ccc(OC)cc2[N+](=O)[O-])n[nH]c1=O | 1.11% (inactive)
O=C1Nc2ccccc2N(O)N1c1ccc(Cl)cc1 | -3.86% (inactive)
O=C(C1=C[C@@H](C2CC2)C[C@@H](OCc2ccc(CO)cc2)O1)N1CCN(Cc2ccccc2)CC1 | 0.13% (inactive)
O=C(CCC(=O)N1CCN(c2ccccn2)CC1)Nc1nnc(C(F)(F)F)s1 | -6.15% (inactive)
COc1ccccc1N1CCN(C(=O)COc2ccc(S(=O)(=O)NC(C)(C)C)cc2)CC1 | 0.98% (inactive)
CN1CC=C(c2c[nH]c3ccccc23)CC1 | -7.46% (inactive)
O=C(Nc1ccc2c(c1)OCO2)c1ccc(Br)s1 | 9.98% (inactive)
Cc1nn(-c2ccccc2)c(C)c1C(=O)Nc1ccc(N2CCOCC2)cc1 | -4.12% (inactive)
O=C(Nc1nnc(-c2ccco2)o1)C1CC1 | 4.4% (inactive)
CCC(=O)Nc1nnc(-c2ccco2)o1 | 10.2% (inactive)
CC(=O)Nc1nnc(-c2ccco2)o1 | 0.62% (inactive)

SMILES | inhibition
O=C(Nc1nnc(-c2ccco2)o1)c1ccc(N2C(=O)CCC2=O)cc1 | -1.43% (inactive)
CCN(c1ccccc1)S(=O)(=O)c1ccc(C(=O)Nc2nnc(-c3ccco3)o2)cc1 | 61.3% (inactive)
O=C(Nc1nnc(-c2ccco2)o1)c1ccc(S(=O)(=O)N2CCCC2)cc1 | 41.6% (inactive)
CN(C)S(=O)(=O)c1ccc(C(=O)Nc2nnc(-c3ccco3)o2)cc1 | -14.7% (inactive)
COCCCNC(=O)CN(c1cc(Cl)ccc1OC)S(=O)(=O)c1ccc(C)c([N+](=O)[O-])c1 | -9.07% (inactive)
O=C(c1ccco1)N1CCN(c2ccc(S(=O)(=O)N3CCCC3)cc2)CC1 | -12.6% (inactive)
Cc1ccc(NCCNc2ccc(C)cc2)cc1 | 5.4% (inactive)
C[N+](C)(CC#Cc1ccccc1)CC(=O)c1ccc(Cl)cc1 | 0.9% (inactive)
Cc1ccc(-c2cc(C(=O)N/N=C/c3c(C)nn(C)c3C)c3ccccc3n2)c(C)c1 | -2.59% (inactive)
CCCc1nnc2n1N=C(c1ccc([N+](=O)[O-])cc1)CS2 | 3% (inactive)
Cn1nnc(NC(=O)c2ccc3ccccc3c2)n1 | 0.14% (inactive)
Cc1cccc(C)c1NC(=O)c1ccc([N+](=O)[O-])s1 | 11.5% (inactive)
O=C(Cc1ccccc1)Nc1nnc(-c2ccco2)o1 | 1.37% (inactive)
O=C(Nc1ccncc1)c1ccc2ccccc2c1 | 1.37% (inactive)
O=C(COc1ccccc1)Nc1nnc(-c2ccco2)o1 | -3.85% (inactive)
Cc1cccc(NC(=O)c2ccc([N+](=O)[O-])s2)c1C | 53.1% (inactive)
O=C(Nc1nnc(-c2ccco2)o1)c1cccc(N2C(=O)CCC2=O)c1 | 2.38% (inactive)
Cc1cccc(C(=O)Nc2nnc(-c3ccncc3)o2)c1 | 62.6% (inactive)
COc1ccc(OC)c2c(C)cc(N3CCN(C(=O)c4ccc(F)cc4)CC3)nc12 | 8.6% (inactive)
O=C(/C=C/c1ccco1)Nc1ccccc1N1CCCCC1 | 10.2% (inactive)
Cc1c(NC(=S)N/C(=N/S(=O)(=O)c2ccc(Cl)cc2)c2ccccc2)c(=O)n(-c2ccccc2)n1C | 3.87% (inactive)
Cc1ccc(S(=O)(=O)Nc2cccc(C(=O)Nc3cc(C)ccn3)c2)cc1 | 7.87% (inactive)
